The record followed here is PubChem BioAssay (NCATS).

Assay [1] deals with Glucocorticoid receptor (Homo sapiens) (UniProt P04150). Kind of assay: GR-GFP Redistribution (AID 450;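 active means compounds whose dose series gives a full or clear partial fitted curve of increased nuclear translocation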; further: potency means the concentration at half of the fitted maximal effect). Particulars: U2OS GR-GFP nuclear translocation, laser cytometry, 2 h.
The target is the same in assay [2]. Kind of assay: GR-EFC Redistribution (AID 451; calls by dose curve; further: potency means the concentration at half of the fitted maximal effect). Particulars: CHO-K1 GR-EFC translocation, beta-gal luminescence, 2 h. In outline:
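CHO-K1 cells stably expressing nuclear-localized β-gal enzyme acceptor and GR fused C-terminally to the enzyme donor fragment; ligand-driven nuclear translocation restores β-gal by complementation. Compounds titrated up to 46 uM final, 2 h at 37 °C; luminescence read.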

For assay [3], the target named is Mitogen-activated protein kinase 10 (Mus musculus) (UniProt Q61831). Kind of assay: JNK3 AlphaScreen Assay (AID 530; active means well fitted curve in either direction with a large enough effect, not every such curve was filed as active;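 further: kinase came from lysate of stimulated human HepG2 cells; signal reports phosphorylation of biotinylated GST-cJun 1-79 at Ser73 with 10 µM ATP; on the % scale 0 is the no-effect control and ±100 the full control effect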). The note with it: JNK3 lysate, c-Jun phosphorylation; series mostly up to 57.1 µM. In outline:
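Phosphorylation of biotinylated GST-cJun(1-79) at Ser73 is measured by AlphaScreen proximity luminescence. Enzyme is JNK3 in HepG2 lysates activated with interleukin-1beta and tumor necrosis factor alpha; ATP is 10 uM final.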
(Bead proximity is the source of the signal in Alpha formats.)

Assay [4] has as its target 3',5'-cyclic-AMP phosphodiesterase 4B (Homo sapiens) (UniProt Q07343). Kind of assay: qHTS Assay for Inhibitors of PDE-IV (AID 607; active means well fitted activation curve with a large enough effect in the main read-out, with a control signal flat, not every such curve was filed as active; further: % of control where 0% means no effect). Particulars: HEK293 ACTOne CNG channel cells, membrane potential fluorescence; series mostly up to 22.9 µM. In a few lines: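 HEK293 ACTOne cells with CNG channel (1000/well), endogenous PDE4; membrane potential dye, compounds up to 22.9 uM final. Fluorescence Ex 535/Em 590; RO 20-1724 (100 uM final) as reference.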
A general note: In qHTS, concentration-response curves come from the screen itself.

Assay [5] is described as follows: qHTS Assay for Lipid Storage Modulators (AID 1519; calls by dose curve; on activity change, negative = inhibition: on the % scale 0 is the no-effect control and ±100 the full control effect). Particulars: Drosophila S3 cells, BODIPY lipid droplet/cell ratio, laser cytometry, cells loaded with oleic acid. In outline:
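Cells seeded at 5,000 per well were treated with compounds over a concentration series and loaded with oleic acid (400 uM, as added). Lipid droplet fluorescence (488 nm excitation, 500-530 nm channel) was read by laser-scanning cytometry and normalized to 20 uM Triacsin C.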

Assay [6] addresses Ubiquitin carboxyl-terminal hydrolase 1 (Homo sapiens) (UniProt O94782). Kind of assay: Inhibitors of USP1/UAF1: Pilot qHTS (AID 504865).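 Further: rhodamine fluorescence freed from ubiquitin-rhodamine substrate followed over time; top concentration of the series differs between compounds; on the % scale 0 is the no-effect control and ±100 the full control effect; nearly all actives have a fitted effect of over 35% in size.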 The note with it: purified USP1/UAF1, Ub-rhodamine cleavage fluorescence; series mostly up to 114 µM. In a few lines: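 Enzyme-free wells gave the negative control, while test wells held 1nM USP1/UAF1 preincubated with compound for 15 min at room temperature. Ub-Rho at 150nM final started the reaction, and fluorescence at 480/540 nm was recorded kinetically.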

Assay [7] addresses DNA dC->dU-editing enzyme APOBEC-3G (Homo sapiens) (UniProt Q9HC16). Kind of assay: qHTS for inhibitors of Vif-A3G interactions: Validation (AID 588379). Further: 0% is about no effect. Particulars: Vif-A3G protein interaction assay; series mostly up to 46.1 µM. In outline: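 Yellow fluorescence (Ex 488, Em 500-530) of Vif-coexpressing HeLa A3G-eYFP cells, scanned by Acumen cytometer, reports blocked A3G degradation. Cells plated at 700/well overnight at 37 deg C before compound addition, then a further overnight compound incubation at 37 deg C.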

For assay [8], the system named is Zika virus NS2B-NS3 protease. Kind of assay: Primary screen GU AMC qHTS for Zika virus inhibitors (AID 1347154).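 Further: 0% = no-inhibitor control and -100% = no-enzyme control; nearly all actives have a fitted effect of over 70% in size.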 The note with it: Zika NS2B-NS3 unlinked protease, AMC fluorogenic substrate; series mostly up to 54.1 µM. In outline: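 Unlinked Zika NS2B hydrophilic domain/NS3 protease domain noncovalent complex (25 nM final) in 10 mM Tris-HCl pH 8.0, 0.01% Tween 20, with AMC peptide substrate. Fluorescence (ex 340, em 450 nm) change over 15 min, room temperature; percent inhibition fitted to 4-parameter Hill equation.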

The nature of assay [9]: Confirmation and Secondary Assay for Modulators of Hemoglobin Beta Chain Splicing at IVS2 654 locus (AID 910).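 Further: per-well total GFP intensity by laser scanning cytometry after 2-day treatment; % of control where 0% means no effect.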 Particulars: HeLa EGFP-654 splicing reporter, GFP fluorescence, 48 h; series mostly up to 46.1 µM. In a few lines:
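HeLa cells stably carrying EGFP interrupted by mutant beta-globin IVS2-654 intron (CMV-driven) were treated with compound for 2 days at 37C; corrected splicing was scored as total peak GFP intensity per well (488 nm excitation, 500-520 nm emission).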

A short description of assay [10]: Confirmation and Secondary Assay for Modulators of Hemoglobin Beta Chain Splicing at IVS2 705 locus (AID 930).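 Further: HeLa cells stably expressing the EGFP-705 splicing reporter; % of control where 0% means no effect.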 Particulars: HeLa EGFP-705 splicing reporter, GFP fluorescence, 48 h; series mostly up to 46.1 µM. In a few lines: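 Restored EGFP fluorescence after 2-day compound exposure reports splicing correction in IVS2-705 EGFP reporter HeLa cells; positive control was 500 nM splice-blocking PNA oligo. Signal measured as well total peak GFP intensity (488 nm excitation).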

In assay [11] the target is Cytochrome P450 2D6 (Homo sapiens) (UniProt P10635). Kind of assay: Cytochrome P450 family 2 subfamily D member 6 (CYP2D6) small molecule antagonists: luciferase biochemical (cell-free) qHTS assay (AID 1645840; active means well fitted curve in the direction sought with a large enough effect in the repeat runs; an effect the other way counts as inactive or inconclusive; further: on the % scale 0 is the no-effect control and ±100 the full control effect; nearly all actives have a fitted effect of over 55% in size). The note with it: P450-Glo CYP2D6 enzyme, luciferin luminescence, 1 h; series mostly up to 57.4 µM. In a few lines:
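P450-Glo CYP2D6 system: proluciferin substrate converted by enzyme to luciferin, read by luminescence proportional to activity. Enzyme-substrate mix with compound 10 min at room temperature, then NADPH regeneration 1 h before detection reagent.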

In assay [12] the target is Cytochrome P450 3A4 (Homo sapiens) (UniProt P08684). The assay is described as follows: Cytochrome P450 family 3 subfamily A member 4 (CYP3A4) small molecule antagonists: luciferase qHTS assay (AID 1645841; active means well fitted curve in the direction sought with a large enough effect in the repeat runs; an effect the other way counts as inactive or inconclusive; further: nearly all actives have a fitted effect of over 45% in size). The note with it: P450-Glo CYP3A4 enzyme assay, luciferin luminescence; series mostly up to 57.4 µM. In outline: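 P450-Glo CYP3A4 enzyme with proluciferin substrate was preincubated with DMSO-dissolved compounds for 10 min at room temperature. NADPH regeneration solution started a 1 h reaction. Detection reagent stopped it, and luminescence was read after 20 min.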

Assay [13] is described as follows: NCATS anti-infectives library activity on HEK293 viability as a counter-qHTS vs the C. elegans viability qHTS (AID 1745854). Further: on the % scale 0 is the no-effect control and ±100 the full control effect. The note with it: HEK293 viability counter-screen; series mostly up to 41.8 µM. In outline:
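Cytotoxicity counter-screen to a worm viability qHTS: CellTiter-Glo luminescence read 10 min after reagent addition. Compounds (final up to 41.7 uM, a 1:5 dilution series) incubated 24 hr at 37C with 1,500 HEK293 cells per well; digitonin control.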

Records with an inconclusive call do not appear. Calls of active or inactive are those of the source. Unless noted, the call rests on the fitted dose curve; in most records, active means well fitted curve in the direction sought with a large enough effect; inconclusive means small, poorly fitted or top-dose-only effect, or another doubt; inactive means no such curve, though single readings can be large; an effect the other way counts as inactive or inconclusive. Bounds are passed on as bounds.

Chain of Glucocorticoid receptor (Homo sapiens) (P04150 whole entry, looked up): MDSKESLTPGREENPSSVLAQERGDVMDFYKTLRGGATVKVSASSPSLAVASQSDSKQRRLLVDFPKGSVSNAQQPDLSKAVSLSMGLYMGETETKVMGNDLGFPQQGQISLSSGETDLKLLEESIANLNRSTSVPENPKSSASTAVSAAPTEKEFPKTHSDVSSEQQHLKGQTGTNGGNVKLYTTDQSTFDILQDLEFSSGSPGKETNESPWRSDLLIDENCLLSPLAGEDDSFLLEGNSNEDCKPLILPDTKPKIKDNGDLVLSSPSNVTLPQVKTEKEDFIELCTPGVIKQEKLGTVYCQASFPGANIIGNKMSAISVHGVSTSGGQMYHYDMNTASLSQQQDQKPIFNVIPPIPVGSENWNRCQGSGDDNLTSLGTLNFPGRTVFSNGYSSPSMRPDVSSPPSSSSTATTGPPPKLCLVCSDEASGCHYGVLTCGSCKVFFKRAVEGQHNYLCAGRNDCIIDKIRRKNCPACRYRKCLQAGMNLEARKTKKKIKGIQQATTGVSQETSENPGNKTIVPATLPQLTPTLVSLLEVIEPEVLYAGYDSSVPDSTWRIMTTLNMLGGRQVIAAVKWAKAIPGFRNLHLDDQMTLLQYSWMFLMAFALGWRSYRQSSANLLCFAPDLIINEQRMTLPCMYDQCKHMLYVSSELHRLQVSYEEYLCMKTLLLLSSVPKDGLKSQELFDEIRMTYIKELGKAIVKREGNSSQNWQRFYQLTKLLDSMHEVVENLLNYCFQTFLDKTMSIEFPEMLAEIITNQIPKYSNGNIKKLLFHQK
Chain of Ubiquitin carboxyl-terminal hydrolase 1 (Homo sapiens) (O94782 whole entry, looked up): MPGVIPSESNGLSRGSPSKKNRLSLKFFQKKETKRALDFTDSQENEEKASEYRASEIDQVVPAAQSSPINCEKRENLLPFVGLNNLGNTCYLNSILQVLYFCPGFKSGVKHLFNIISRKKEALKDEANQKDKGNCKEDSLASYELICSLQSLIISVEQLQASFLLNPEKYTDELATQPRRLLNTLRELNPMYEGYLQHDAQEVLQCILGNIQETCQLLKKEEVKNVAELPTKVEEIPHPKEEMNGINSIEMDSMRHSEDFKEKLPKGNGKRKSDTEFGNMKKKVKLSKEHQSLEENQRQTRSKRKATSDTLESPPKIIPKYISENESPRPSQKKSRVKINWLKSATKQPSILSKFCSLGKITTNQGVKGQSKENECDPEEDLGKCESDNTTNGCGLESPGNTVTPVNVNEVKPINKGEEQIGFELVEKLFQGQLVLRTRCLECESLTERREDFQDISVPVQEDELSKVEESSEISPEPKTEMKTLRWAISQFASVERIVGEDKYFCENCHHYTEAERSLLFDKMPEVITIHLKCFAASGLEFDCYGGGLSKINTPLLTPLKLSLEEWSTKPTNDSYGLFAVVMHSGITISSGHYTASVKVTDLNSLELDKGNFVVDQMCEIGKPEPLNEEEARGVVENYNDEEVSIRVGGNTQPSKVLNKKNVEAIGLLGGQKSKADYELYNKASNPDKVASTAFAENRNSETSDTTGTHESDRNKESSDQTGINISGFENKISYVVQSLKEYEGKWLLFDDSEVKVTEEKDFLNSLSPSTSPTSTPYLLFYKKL
Chain of 3',5'-cyclic-AMP phosphodiesterase 4B (Homo sapiens) (Q07343 whole entry, looked up): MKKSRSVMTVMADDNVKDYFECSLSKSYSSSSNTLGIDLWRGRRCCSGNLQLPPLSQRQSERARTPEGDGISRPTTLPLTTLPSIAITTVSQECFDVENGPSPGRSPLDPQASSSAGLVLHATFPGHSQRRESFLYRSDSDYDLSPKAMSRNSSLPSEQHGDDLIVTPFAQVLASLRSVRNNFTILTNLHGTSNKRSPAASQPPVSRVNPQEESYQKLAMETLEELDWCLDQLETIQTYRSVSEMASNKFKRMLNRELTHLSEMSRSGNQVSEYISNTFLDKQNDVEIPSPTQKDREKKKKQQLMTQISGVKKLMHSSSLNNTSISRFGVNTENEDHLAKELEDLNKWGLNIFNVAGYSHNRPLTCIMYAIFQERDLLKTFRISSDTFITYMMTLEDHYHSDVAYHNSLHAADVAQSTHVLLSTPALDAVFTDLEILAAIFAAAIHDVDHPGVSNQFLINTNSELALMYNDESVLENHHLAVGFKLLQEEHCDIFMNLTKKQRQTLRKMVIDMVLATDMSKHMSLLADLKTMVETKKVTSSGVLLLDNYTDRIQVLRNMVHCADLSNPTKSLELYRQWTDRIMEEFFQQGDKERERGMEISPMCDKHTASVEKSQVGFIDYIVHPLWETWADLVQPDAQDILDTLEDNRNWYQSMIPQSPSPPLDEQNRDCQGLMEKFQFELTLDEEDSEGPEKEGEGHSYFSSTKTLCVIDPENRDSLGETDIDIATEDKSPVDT
Chain of Cytochrome P450 3A4 (Homo sapiens) (P08684 whole entry, looked up): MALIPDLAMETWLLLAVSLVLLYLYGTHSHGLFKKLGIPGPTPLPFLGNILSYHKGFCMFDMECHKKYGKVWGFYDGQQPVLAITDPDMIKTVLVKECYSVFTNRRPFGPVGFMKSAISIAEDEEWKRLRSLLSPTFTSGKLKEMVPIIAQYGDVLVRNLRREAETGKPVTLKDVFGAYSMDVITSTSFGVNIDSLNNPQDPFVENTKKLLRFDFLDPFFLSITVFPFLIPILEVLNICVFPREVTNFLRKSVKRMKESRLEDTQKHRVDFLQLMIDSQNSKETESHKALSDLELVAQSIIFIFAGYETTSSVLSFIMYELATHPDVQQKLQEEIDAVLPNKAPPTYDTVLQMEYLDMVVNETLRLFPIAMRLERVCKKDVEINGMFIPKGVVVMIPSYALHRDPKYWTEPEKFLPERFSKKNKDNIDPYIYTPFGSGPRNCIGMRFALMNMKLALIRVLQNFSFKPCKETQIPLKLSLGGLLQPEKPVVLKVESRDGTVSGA
Chain of Cytochrome P450 2D6 (Homo sapiens) (P10635 whole entry, looked up): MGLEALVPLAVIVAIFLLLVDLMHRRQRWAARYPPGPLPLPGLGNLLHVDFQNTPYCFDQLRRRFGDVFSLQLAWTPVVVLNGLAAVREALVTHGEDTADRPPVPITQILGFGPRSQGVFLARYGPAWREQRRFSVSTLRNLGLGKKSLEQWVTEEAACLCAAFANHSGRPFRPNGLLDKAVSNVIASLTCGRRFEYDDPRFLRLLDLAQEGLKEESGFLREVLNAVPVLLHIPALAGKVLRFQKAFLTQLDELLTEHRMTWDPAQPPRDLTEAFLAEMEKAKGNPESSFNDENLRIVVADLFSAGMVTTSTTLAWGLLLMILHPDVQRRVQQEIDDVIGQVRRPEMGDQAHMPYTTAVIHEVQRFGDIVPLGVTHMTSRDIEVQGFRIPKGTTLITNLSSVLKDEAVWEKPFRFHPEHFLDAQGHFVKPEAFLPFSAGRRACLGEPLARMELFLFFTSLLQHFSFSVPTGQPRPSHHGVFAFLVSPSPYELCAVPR
Chain of DNA dC->dU-editing enzyme APOBEC-3G (Homo sapiens) (Q9HC16 whole entry, looked up): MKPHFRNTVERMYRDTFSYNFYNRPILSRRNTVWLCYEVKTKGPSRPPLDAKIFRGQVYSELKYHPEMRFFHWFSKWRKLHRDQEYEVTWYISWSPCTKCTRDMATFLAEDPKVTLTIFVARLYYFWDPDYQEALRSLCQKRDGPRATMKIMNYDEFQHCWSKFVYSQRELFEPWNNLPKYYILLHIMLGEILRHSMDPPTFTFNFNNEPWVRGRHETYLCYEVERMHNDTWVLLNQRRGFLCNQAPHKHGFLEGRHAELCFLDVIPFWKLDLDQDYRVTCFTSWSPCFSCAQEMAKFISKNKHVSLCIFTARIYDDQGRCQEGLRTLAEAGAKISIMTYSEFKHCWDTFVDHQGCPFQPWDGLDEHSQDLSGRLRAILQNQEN

Take `CCNCCCNCCCCNCCCNCC`: the Potency in assay [1] and in assay [2] was > 46 µM (inactive) in each case. Moreover, the Potency result in [3], in assay [4], in assay [6], in assay [7] and in assay [8] was “inactive” in each case. Also, in assay [5] (at 57.5 µM (top of the series)), the activity change, negative = inhibition is 2.21% (inactive). Moreover, the max response came out at 15.1% in assay [5] (measured here: cell count channel max response) and 18.1% in assay [5] (measured here: lipid channel max response).

For `CC(C)c1cccc(O)c(=O)c1`, the compound was called inactive in assay [9], in [10], in assay [12] and in assay [13]. Moreover, the Potency entry in assay [6], in [8] and in assay [11] was “inactive” in each case.
